# The whole screen tested about 48,000 compounds, of which about 13,000 (27%) showed an effect of 50% or more. Some of the results follow.
# Tested on: Wolbachia pipientis
# Assay: Anti-Wolbachia Cell-Based Screen
# Assay type: functional
# Design: scale not given: in the data most compounds retested in dose-response had high values
# Settings: 5 µM
row,SMILES,Percent Effect [%]
1,C[C@@H]1CN(c2nc(O)cc(Cc3ccccc3F)n2)C[C@H](C)O1,156.7
2,CN1C(=O)C(c2ccccc2)CC12CCN(CCOCCO)CC2 (configuration not stated),13.34
3,O=C(O)C(F)(F)F.O=C([C@H]1CC[C@@H]2[C@@H](CCN2Cc2nccs2)O1)N1CCOCC1,110.8
4,CCNC(=O)N1CC[C@@H](CC(=O)O)[C@@H](CC2=NCCc3ccccc32)C1,7.982
5,CCN1CCN(C(=O)c2csnn2)c2ccccc21,3.89
6,Cc1ccoc1C(=O)N1CC[C@H]2C[C@H](c3nnc(C4CC4)o3)O[C@@H]2C1,102.2
7,Cc1cnc(C(=O)N2CCc3c(nc(-c4ccncc4)[nH]c3=O)C2)cn1,-3.986
8,NC(=O)C1CCN(Cn2nc(-c3ccc(F)cc3)oc2=O)C1 (configuration not stated),1.615
9,CN1CCN(S(=O)(=O)c2cncc(F)c2)c2ccccc2C1,-3.116
10,CN(c1ncnc2c1CCC2)C1CCCN(c2cccnn2)C1 (configuration not stated),4.941
11,CCCn1nc2c(cc1=O)CN(CC(=O)Nc1cc(C)no1)CC2,-28.4
12,CNC(=O)c1n[nH]c2c1C(c1cccc3c1OC(C)(C)C3)CC(=O)N2 (configuration not stated),27.3
13,Cc1[nH]n(-c2ccccc2)c2nnc(N)c1-2,-6.219
14,CN(Cc1ccsc1)C(=O)c1cccc(S(=O)(=O)NCC2CCCO2)c1 (configuration not stated),104.2
15,Cc1cc(N2CCC(O)(CN(C)C(=O)CCN)C2)c2cnccc2n1 (configuration not stated),98.27
16,Brc1cnc(NCCCOCC2CCOC2)nc1 (configuration not stated),-7.311
17,Cn1c(C(=O)N2CCOCC2)nc2c1CCN(c1ncccn1)C2,-2.522
18,O=C(Cc1cc2c(cc1Br)OCCO2)NC1CCS(=O)(=O)C1 (configuration not stated),-27.59
19,O=C(c1ccccn1)N1CCc2c(nc(N3CCCC3)[nH]c2=O)C1,-8.561
20,CNc1ncc(CN(C)Cc2cc(O)c3cc(C)cc(C)c3n2)cn1,2.553
21,CCn1ccnc1CN1C[C@@H](NC(=O)C2CC2)[C@H](c2ccc(C)cc2)C1,-6.865
22,CCCc1c(C(=O)NC2CCCC2)nnn1-c1ccc(OC)cc1,0.3347
23,COc1ccccc1CC(=O)N1CCC(NCc2cccnc2)CC1,-3.091

row,SMILES,Percent Effect [%]
1,CS(=O)(=O)N1CCCC12CCCN(C(=O)c1ccc[nH]1)C2 (configuration not stated),-4.016
2,Cc1ccoc1C(=O)NC1CCN(C(=O)Nc2ccccn2)CC1,143.8
3,CNC(=O)C1CCCN(C(=O)C2CCC2)C1 (configuration not stated),-10.43
4,Cn1ccc2c(C(=O)NCCCN3CCCC3)cccc21,7.133
5,CN(C)C(=O)N1CCO[C@@H]2CC(COCc3cccnc3)C[C@H]21.O=C(O)C(F)(F)F (some centres not stated),103.1
6,Cc1cc(C)n(CC2CCCN2Cc2ncc(C(C)(C)C)o2)n1 (configuration not stated),98.37
7,Br.Cc1ccc(OCCSC2=NCCN2)cc1,1.775
8,COCc1cnc2n1CCN(S(=O)(=O)N(C)C)C2C (configuration not stated),6.284
9,O=C(O)c1cc(S(=O)(=O)N2CCOc3ccccc32)ccc1F,8.076
10,Cc1nc(S(=O)(=O)CCn2cccn2)n(CC2CCCO2)c1C (configuration not stated),-14.31
11,CC(=O)N(C)CC(=O)NC1(c2ccc(Cl)c(Cl)c2)CC1,-1.911
12,Cc1cc(C)nc(Nc2nccnc2C2CCCN(C(C)C)C2)n1 (configuration not stated),76.04
13,CCc1ocnc1C(=O)Nc1ccc2ccn(CCN(C)C)c2c1,-13.13
14,CC1(C(N)=O)CN(CC2CCC2)CCO1 (configuration not stated),100.1
15,CCN1C(=O)C(C)(C)c2cc(NC(=O)c3ccco3)ccc21,-4.693
16,CCN(CC)Cc1cc(C(=O)N2CCC3(CCN(C)CC3)C2)c(C)o1,8.973
17,CCOc1nnc(CN2CCOC(CNc3cccnn3)C2)s1 (configuration not stated),-8.583
18,COC(=O)C1CN(Cc2ccc(-c3ccncc3)cc2F)C[C@@H](C)O1 (some centres not stated),4.503
19,CS(=O)(=O)NCC(=O)NC1CCc2nccn2C1 (configuration not stated),17.97
20,Cc1ccc(N2CCCC(NCc3c(C)noc3C)C2)nn1 (configuration not stated),115
21,CCc1nccn1CCNC1CCN(c2nc3ccc(Cl)cc3s2)CC1,-30.49
22,Cc1ccc(CN2C[C@@H]3COC[C@H](NS(C)(=O)=O)[C@@H]3C2)o1.O=C(O)C(F)(F)F,6.614
23,COC(=O)c1ccc(C(=O)NCc2ccco2)nc1,-23.57

row,SMILES,Percent Effect [%]
1,Cc1ccnn1CCC(=O)N1CCCC[C@@]2(C)[C@@H]1CCC(=O)N2C,76.68
2,Cc1[nH]c(=O)[nH]c(=O)c1CN1CCCC(CCc2ccc(F)cc2F)C1 (configuration not stated),2.06
3,COc1ccccc1CNC(=O)C[S+]([O-])Cc1cc(C)on1 (configuration not stated),100.1
4,Cc1cnn(CC2CCCCN2C(=O)Cc2c(C)noc2Cl)c1 (configuration not stated),116.9
5,c1cnc2c(-c3nccn3C[C@@H]3CCCN4CCCC[C@H]34)cccc2c1,5.22
6,CCC1c2ccccc2CCN1C(=O)c1ccc(OC)nn1 (configuration not stated),-4.117
7,CCN(C1CCN(c2cccc(F)c2C(C)=O)CC1)S(C)(=O)=O,-1.557
8,CN1CCCN(c2cnn(Cc3ccncc3)c(=O)c2)CC1,-30.12
9,c1ncn(CCNC2CCCN(Cc3noc(C4CC4)n3)C2)n1 (configuration not stated),10.95
10,CS(=O)(=O)CCC(=O)NC1CC(c2cccc(Cl)c2)C1 (configuration not stated),-6.793
11,NC(=O)N1CCCN(C(=O)Nc2cc(-n3cccc3)ccc2F)CC1,-14.58
12,CC(C)(C)c1cc(=O)[nH]c(-c2ccccc2CN2CCCCCC2)n1,107.3
13,CC(=O)CCC(=O)N1CCC2(CC1)N=C(CCC(C)C)NC2=O,-5.676
14,Cc1cccc(NC(=O)c2cncc(C3CCNCC3)n2)n1,105
15,CC(NC(C)(C)CN)c1ccccc1 (configuration not stated),-0.2011
16,CSc1[nH]nc(NC(=O)c2ccncc2)c1C#N,113.4
17,Cc1cc(=O)n(C)cc1NC(=O)Cc1cccc(F)c1,-4.709
18,CNC(=O)CS(=O)(=O)C1CCN(S(=O)(=O)c2c(F)cccc2F)CC1,3.089
19,Cc1nc(COCc2cnc3n2CCN(CC2CCC2)C3C)cs1.O=C(O)C(F)(F)F (configuration not stated),-9.854
20,Cc1[nH]c2ccccc2c1-c1ccnc(N[C@@H](C)CO)n1,114.9
21,CCCN(CCOC)c1nc(C)nc2sccc12,-21.15
22,O=C(O)[C@]12CCCN(Cc3nccs3)[C@@H]1CCN(c1cnccn1)C2,6.87
23,CN1CCN([C@@H]2CN(C(=O)c3ccsc3)[C@@H]3CCCO[C@H]23)CC1,-4.041

row,SMILES,Percent Effect [%]
1,Cn1ccnc1CN1C[C@@H](F)[C@@H](OCc2nc3cnccc3[nH]2)C1,4.118
2,Cc1nn(C)c(C)c1C1CCCN1C(=O)CCCn1cccn1 (configuration not stated),12.2
3,COc1ccccc1CNC(=O)C(C)N1CC(n2cc(C)cn2)C1 (configuration not stated),-24.87
4,NC(=O)c1cc(C2CCCN(C(=O)CCc3ccsc3)C2)n[nH]1 (configuration not stated),-0.264
5,CC(C)(C)CCCC(=O)NS(=O)(=O)CC1CC1,-9.167
6,Nc1ncc(CN2CCC(CCC(=O)NC3CC3)CC2)cn1,2.927
7,COc1ncccc1NC(=O)N1CCOCC1C (configuration not stated),13.85
8,Cc1cnc2n(c1=O)C(CC(=O)NCc1ccco1)CS2 (configuration not stated),71.35
9,COc1cccc(C2CC(=O)Nc3c2c(=O)n(C)c2ncnn32)c1 (configuration not stated),109.5
10,CN1CCN(c2ccc(NC(=O)c3cccs3)c(C(F)(F)F)c2)CC1,-12.21
11,CN(Cc1ccco1)C(=O)CN1CCc2ccccc2C1,-0.07899
12,Cn1ncc2c(N3CCN4CCCCC4C3)nc(C3CCCC3)nc21 (configuration not stated),111.9
13,COc1c(CNCC(=O)N2CCN(C)CC2)c(C(C)C)nn1C,95.67
14,O=C(CC1CC1)N1CCCn2nnc(CNc3ncccn3)c2C1,92.45
15,Cc1cc(Nc2cnccn2)nc(C2CCCN(CCO)C2)n1 (configuration not stated),125
16,Fc1ccc(CN2CCCN(Cc3cscn3)CC2)cc1,-1.277
17,O=C(CC1CC1)NC[C@]12COC[C@H]1CN(c1ncccn1)C2.O=C(O)C(F)(F)F,-5.322
18,CCC(CNC(=O)c1ccc(Br)o1)N1CCc2ccccc2C1 (configuration not stated),-5.246
19,CC(C)N1C[C@H](NC(=O)c2coc(COc3cccc(F)c3)n2)[C@@H](O)C1,0.03825
20,N#Cc1ccc(CNCC(C(=O)N2CCOCC2)c2ccccc2)cc1 (configuration not stated),-11.01
21,Cc1cnccc1CN1Cc2ccccc2O[C@]2(CC[C@H](CO)CC2)C1,131.4
22,CCn1ncc2c1C(COCC1CC1)CN(C(=O)c1cccs1)C2 (configuration not stated),2.096
23,COc1nccnc1N1CCC2(CCCN(C(C)C)C2=O)C1 (configuration not stated),-3.964

row,SMILES,Percent Effect [%]
1,COc1ccc(Oc2cccnc2)cc1CN1CCCC1,40.81
2,O=C(CCC1CCCO1)NCCCC(=O)Nc1ccc(Cl)cc1 (configuration not stated),132.9
3,Cc1ccc(CNC(c2ccc(F)cc2)c2nccn2C)o1 (configuration not stated),6.945
4,COC(=O)N1C[C@H]2CC[C@@H]1CN(Cc1cscn1)C2,-5.87
5,CCc1nc(CN2CCN(C(=O)c3cc(C)no3)CC2)cs1,6.247
6,O=C(CCCc1ccccc1)N1CCCC(n2cncn2)C1 (configuration not stated),103
7,c1ccc2sc(CN3CCCC3c3noc(C4CC4)n3)nc2c1 (configuration not stated),1.502
8,CC(C)CCN(C)Cn1ncc2cn(-c3ccccc3)nc2c1=O,5.11
9,Cc1oc2nc[nH]c(=O)c2c1C(=O)N1CCCC(n2cccn2)C1 (configuration not stated),-6.627
10,CCc1nnc2n1CCN(CC(O)CN1CCC(C)CC1)C2 (configuration not stated),-4.838
11,CCC[C@@H]1CN(C(=O)c2cc3ccccc3cc2O)C[C@H]1N(C)C,2.808
12,CCN1CCN(CCNC(=O)c2sc(C(C)C)nc2C)CC1,114.4
13,COc1nc2ccn(CCc3cc(O)nc(C)n3)c(=O)c2cc1C#N,-7.353
14,CN1CC(C(=O)Nc2ccc(OCC(F)(F)C(F)F)nc2)CC1=O (configuration not stated),108
15,CC(C(=O)N1CCCN(c2ncccc2C#N)CC1)n1cncn1 (configuration not stated),99.83
16,CN1C[C@H](O)[C@]2(CCN(C(=O)NCc3ccccc3)C2)S1(=O)=O,101.7
17,CC(C)(C)Nc1c(C2CCN(C(=O)C(C)(C)C)CC2)nc2ccccn12,124.8
18,CN1CCN(CCn2cnc3c(F)cccc3c2=O)CC1,0.6334
19,CN(C)C(=O)c1cn[nH]c1C1(C)CCN(c2ncccn2)CC1,98.94
20,c1csc(CNCC2COCc3c(-c4ccsc4)nnn3C2)n1 (configuration not stated),-12.98

# Reference: ChEMBL document CHEMBL3988442, “University of Dundee, Small-Polar-MMV Screening Library” (2021)
